For part of these data: Potency and affinity values are given separately. Calls of active or inactive are those of the source. Unless noted, how the calls were made is not given here.
Legend:
[1] = antimalarial activity against Dd2 strain (AID 2302;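 active means growth inhibition above 50% at the single 2 µM test dose, taken to imply half-maximal potency below 2 µM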;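 further: 0% = DMSO untreated growth and 100% = chloroquine plus artemisinin killed control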); settings: P. falciparum Dd2 in RBCs, LDH growth readout, 72 h; at 2 µM; stronger effect = higher value
[2] = HepG2 cytotoxicity, primary screen, cytotoxicity control for P. falciparum antimalarial project, cell-based, ATP luminescence (AID 2303;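 active means inhibition above 50%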;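 further: 0% = DMSO wells and 100% = digitonin-killed cells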); settings: HepG2 viability, 24-48 h, at 10 µM, stronger effect = higher value
[3] = biological target: L-lactate dehydrogenase (Plasmodium falciparum (isolate CDC / Honduras)) (UniProt Q27743); test: PfLDH activity inhibition – cell lysate, 3D7 strain, counter-screen for P. falciparum growth inhibition project (AID 2304);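 further: 0% = vehicle and 100% = reference inhibitor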; settings: P. falciparum 3D7 crude extract, LDH APAD/NBT absorbance; at 2 µM; stronger effect = higher value
[4] = inhibition of 3D7 malaria parasite growth – strain 3D7 (AID 2306);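 further: 0% = DMSO wells and 100% = chloroquine plus artemisinin control wells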; settings: P. falciparum 3D7 erythrocytic growth, LDH absorbance, 72 h; at 2 µM; stronger effect = higher value
[5] = biological target: Calcium-dependent protein kinase 1 (Plasmodium falciparum (isolate 3D7)) (UniProt P62344); test: PfCDPK1 kinase inhibitors, biochemical, TCAMS library (AID 1159585; cut-off not given, nearly all actives have IC50 up to about 0.98 µM;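 further: inhibitors leave more ATP so luminescence rises with inhibition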); settings: recombinant PfCDPK1, Kinase-Glo ATP depletion luminescence
[6] = biological target: Plasmodium falciparum protein kinase 6 (PK6, PF3D7_1337100) (UniProt Q8IDW1); test: PfPK6 kinase inhibitors, biochemical, TCAMS library (AID 1159586); settings: recombinant PfPK6, Kinase-Glo ATP depletion luminescence
[7] = biological target: Protein kinase 7 (PK7), Plasmodium falciparum 3D7 (PF3D7_0213400) (UniProt Q7YTF7); test: inhibition of Plasmodium PK7 catalytic activity – biochemical, TCAMS antimalarial set, Kinase-Glo luminescence (AID 1159587); settings: recombinant PfPK7, Kinase-Glo ATP depletion luminescence
[8] = biological target: Calcium-dependent protein kinase 4 (Plasmodium falciparum (isolate 3D7)) (UniProt Q8IBS5); test: PfCDPK4 kinase inhibitors, biochemical, TCAMS library (AID 1159588; cut-off not given, nearly all actives have IC50 up to about 0.91 µM); settings: recombinant PfCDPK4, Kinase-Glo ATP depletion luminescence
Chain of Calcium-dependent protein kinase 4 (Plasmodium falciparum (isolate 3D7)) (Q8IBS5 whole entry, looked up): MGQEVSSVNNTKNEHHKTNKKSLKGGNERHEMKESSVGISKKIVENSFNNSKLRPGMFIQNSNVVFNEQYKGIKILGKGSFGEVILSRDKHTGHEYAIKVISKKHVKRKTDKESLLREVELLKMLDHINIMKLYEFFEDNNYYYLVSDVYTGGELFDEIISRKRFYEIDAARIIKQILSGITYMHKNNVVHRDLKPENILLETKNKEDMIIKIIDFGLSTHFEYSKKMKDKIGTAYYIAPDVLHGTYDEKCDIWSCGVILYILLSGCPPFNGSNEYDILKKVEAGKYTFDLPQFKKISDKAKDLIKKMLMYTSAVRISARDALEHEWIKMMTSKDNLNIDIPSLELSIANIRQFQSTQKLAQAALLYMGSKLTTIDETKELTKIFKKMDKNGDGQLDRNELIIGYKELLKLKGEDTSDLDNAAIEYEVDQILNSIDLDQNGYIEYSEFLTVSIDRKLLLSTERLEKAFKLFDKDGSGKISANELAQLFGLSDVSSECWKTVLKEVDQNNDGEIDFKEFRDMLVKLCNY

Chain of Protein kinase 7 (PK7), Plasmodium falciparum 3D7 (PF3D7_0213400) (Q7YTF7 1-343): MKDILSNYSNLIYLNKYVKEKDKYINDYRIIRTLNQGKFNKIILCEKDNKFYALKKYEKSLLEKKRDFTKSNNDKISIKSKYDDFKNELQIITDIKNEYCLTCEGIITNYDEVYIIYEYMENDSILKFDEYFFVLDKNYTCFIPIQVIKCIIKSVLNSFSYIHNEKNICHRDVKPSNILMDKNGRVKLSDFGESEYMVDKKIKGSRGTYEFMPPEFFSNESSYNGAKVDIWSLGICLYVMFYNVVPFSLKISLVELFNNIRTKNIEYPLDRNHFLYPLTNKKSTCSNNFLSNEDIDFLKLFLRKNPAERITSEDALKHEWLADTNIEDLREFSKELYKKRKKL
Chain of L-lactate dehydrogenase (Plasmodium falciparum (isolate CDC / Honduras)) (Q27743 whole entry, looked up): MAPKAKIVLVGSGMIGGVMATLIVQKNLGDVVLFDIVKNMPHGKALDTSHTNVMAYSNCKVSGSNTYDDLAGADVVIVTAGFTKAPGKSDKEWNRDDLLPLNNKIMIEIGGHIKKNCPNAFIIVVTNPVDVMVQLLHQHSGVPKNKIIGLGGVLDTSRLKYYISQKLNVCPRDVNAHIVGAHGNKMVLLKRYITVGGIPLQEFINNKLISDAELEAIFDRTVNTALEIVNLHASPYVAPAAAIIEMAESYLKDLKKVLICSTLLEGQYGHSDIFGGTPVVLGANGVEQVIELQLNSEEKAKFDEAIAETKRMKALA
Chain of Plasmodium falciparum protein kinase 6 (PK6, PF3D7_1337100) (Q8IDW1 1-305): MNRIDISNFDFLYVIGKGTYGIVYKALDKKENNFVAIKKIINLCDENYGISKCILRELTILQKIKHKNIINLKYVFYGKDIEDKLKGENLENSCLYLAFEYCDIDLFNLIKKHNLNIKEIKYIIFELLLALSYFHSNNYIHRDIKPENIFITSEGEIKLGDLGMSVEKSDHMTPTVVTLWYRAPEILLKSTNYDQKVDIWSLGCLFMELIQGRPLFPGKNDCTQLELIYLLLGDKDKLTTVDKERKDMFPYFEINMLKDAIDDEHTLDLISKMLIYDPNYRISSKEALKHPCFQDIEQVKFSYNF
Chain of Calcium-dependent protein kinase 1 (Plasmodium falciparum (isolate 3D7)) (P62344 whole entry, looked up): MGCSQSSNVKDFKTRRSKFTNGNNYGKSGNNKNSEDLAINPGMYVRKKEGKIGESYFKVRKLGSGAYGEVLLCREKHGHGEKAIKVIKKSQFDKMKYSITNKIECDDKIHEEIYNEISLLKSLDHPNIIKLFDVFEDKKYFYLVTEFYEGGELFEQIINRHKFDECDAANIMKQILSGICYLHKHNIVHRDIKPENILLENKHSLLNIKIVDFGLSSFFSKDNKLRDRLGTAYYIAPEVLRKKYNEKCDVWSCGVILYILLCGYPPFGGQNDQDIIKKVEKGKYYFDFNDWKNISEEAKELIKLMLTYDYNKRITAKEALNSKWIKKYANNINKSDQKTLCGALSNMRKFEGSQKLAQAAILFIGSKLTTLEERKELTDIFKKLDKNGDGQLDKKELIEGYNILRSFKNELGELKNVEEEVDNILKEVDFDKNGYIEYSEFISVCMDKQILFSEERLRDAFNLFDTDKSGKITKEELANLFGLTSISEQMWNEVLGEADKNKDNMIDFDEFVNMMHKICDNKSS

COc1ccc(CN2CCC(CNCc3cccc(-c4ccccc4)c3)CC2)cc1
active: growth inhibition [1] 92% | inhibition [2] 96% | growth inhibition [4] 100%
inactive: inhibition [3] 2% | outcome [5] | outcome [6] | outcome [7] | outcome [8]

CCNc1cc(C(=O)N[C@@H](Cc2ccccc2)[C@H](O)CNC2(CC(C)C)CC2)cc(N2CCCCS2(=O)=O)c1
active: growth inhibition [4] 87%
inactive: growth inhibition [1] 29% | inhibition [2] -3% | inhibition [3] -5% | outcome [5] | outcome [6] | outcome [7] | outcome [8]

CCN(CCO)CCc1cccc(Nc2nccc(-c3c(-c4ccc(NC(=O)N(CC)CC)cc4)nn4ccccc34)n2)c1
inactive: inhibition [2] 46% | inhibition [3] 2% | outcome [5] | outcome [6] | outcome [7] | outcome [8]
active: growth inhibition [1] 95% | growth inhibition [4] 101%

CN(C)CCNc1cc(-c2cccnc2)nc(-c2ccncc2)n1
active: growth inhibition [1] 98% | growth inhibition [4] 100%
inactive: inhibition [2] 33% | inhibition [3] -5% | outcome [5] | outcome [6] | outcome [7] | outcome [8]

Cc1cc(NN=Cc2ccccn2)c2cc(C(F)(F)F)ccc2n1
active: growth inhibition [1] 100% | growth inhibition [4] 102%
inactive: inhibition [2] -10% | inhibition [3] -4% | outcome [5] | outcome [6] | outcome [7] | outcome [8]

Oc1ccc2nc(N3CCNCC3)nc(NCCCc3ccccc3)c2c1
inactive: growth inhibition [1] 0% | inhibition [2] 14% | inhibition [3] -4% | outcome [5] | outcome [6] | outcome [7] | outcome [8]
active: growth inhibition [4] 102%

Oc1c(C(Nc2ccccn2)c2ccc(Cl)cc2Cl)ccc2cccnc12 (configuration not stated)
inactive: inhibition [2] 42% | inhibition [3] 1% | outcome [5] | outcome [6] | outcome [7] | outcome [8]
active: growth inhibition [1] 60% | growth inhibition [4] 88%

Cc1cccc(C(=O)NC(NC(=S)Nc2cc(Cl)ccc2Cl)C(Cl)(Cl)Cl)c1 (configuration not stated)
inactive: inhibition [2] -8% | inhibition [3] 1% | outcome [5] | outcome [6] | outcome [7] | outcome [8]
active: growth inhibition [1] 61% | growth inhibition [4] 94%

CCOC(=O)c1ccc(COc2ccc(C)nc2)cc1
active: growth inhibition [4] 100%
inactive: growth inhibition [1] -7% | inhibition [2] 14% | inhibition [3] -8% | outcome [5] | outcome [6] | outcome [7] | outcome [8]

COc1cccc(CNC(=O)c2ccnc(-c3ccc(CNCCOc4ccccc4)cc3)c2)c1
inactive: growth inhibition [1] 10% | inhibition [2] 23% | inhibition [3] -4% | outcome [5] | outcome [6] | outcome [7] | outcome [8]
active: growth inhibition [4] 83%

Cc1ccc(F)cc1-c1cc(N2CCCN(C(=O)c3ccc(Br)o3)CC2)ncn1
inactive: inhibition [2] 0% | inhibition [3] 0% | outcome [5] | outcome [6] | outcome [7] | outcome [8]
active: growth inhibition [1] 91% | growth inhibition [4] 94%

COc1ccc(-c2cccc(NC(=O)c3cccc(Cl)c3)c2)cc1CN1CCC(O)CC1
inactive: growth inhibition [1] 16% | inhibition [2] 38% | inhibition [3] 5% | outcome [5] | outcome [6] | outcome [7] | outcome [8]
active: growth inhibition [4] 98%

Fc1ccc2nc(-c3cccc(-c4ccc(CNCc5ccccc5)cc4)c3)[nH]c2c1
active: growth inhibition [1] 89% | growth inhibition [4] 102%
inactive: inhibition [2] 27% | inhibition [3] -1% | outcome [5] | outcome [6] | outcome [7] | outcome [8]

Cc1cc2nc(-c3cc(-c4cccc(NS(C)(=O)=O)c4)cnc3N)[nH]c2cc1C
active: growth inhibition [4] 102%
inactive: growth inhibition [1] 32% | inhibition [2] 43% | inhibition [3] -2% | outcome [5] | outcome [6] | outcome [7] | outcome [8]

COC(=O)CCCCCOc1cc(Cc2cnc(N)nc2N)cc(OC)c1OC
active: growth inhibition [4] 90%
inactive: growth inhibition [1] -3% | inhibition [2] -15% | inhibition [3] 2% | outcome [5] | outcome [6] | outcome [7] | outcome [8]

Brc1ccc(Nc2ccnc3cc(-c4nccs4)ccc23)cc1Oc1ccnc2cc(-c3nccs3)ccc12
active: growth inhibition [1] 83% | growth inhibition [4] 91%
inactive: inhibition [2] 15% | inhibition [3] -4% | outcome [5] | outcome [6] | outcome [7] | outcome [8]

Clc1cccc(C23N=C(Nc4nc5ccccc5[nH]4)NC2(c2ccccc2)NC(Nc2nc4ccccc4[nH]2)=N3)c1 (configuration not stated)
active: growth inhibition [1] 88% | growth inhibition [4] 85%
inactive: inhibition [2] -3% | inhibition [3] -3% | outcome [5] | outcome [6] | outcome [7] | outcome [8]

CCN(CC)CCN(CCN(CC)CC)c1ccc(-c2nc3cc(Cl)c(Cl)cc3[nH]2)cc1
active: growth inhibition [1] 97% | growth inhibition [4] 101%
inactive: inhibition [2] 9% | inhibition [3] 2% | outcome [5] | outcome [6] | outcome [7] | outcome [8]

COc1cc(C(=O)NCCCN2CCN(c3cccc(Cl)c3)CC2)ccc1-c1cc2cc(Cl)c(Cl)cc2[nH]1
inactive: inhibition [2] 35% | inhibition [3] 0% | outcome [5] | outcome [6] | outcome [7] | outcome [8]
active: growth inhibition [1] 86% | growth inhibition [4] 100%

Nc1ncnc2nc(-c3ccc(F)cc3)cc(-c3ccc(NC(=O)c4ccccc4)cc3)c12
inactive: inhibition [2] -6% | inhibition [3] 0% | outcome [5] | outcome [6] | outcome [7] | outcome [8]
active: growth inhibition [1] 97% | growth inhibition [4] 100%

CCOC(=O)c1ccc(NC(=O)N[C@@H](Cc2ccc(O)cc2)C(=O)NC2CCN(Cc3ccc4c(c3)OCO4)CC2)cc1
active: growth inhibition [4] 86%
inactive: growth inhibition [1] 24% | inhibition [2] -1% | inhibition [3] 3% | outcome [5] | outcome [6] | outcome [7] | outcome [8]

O=C(Nc1cccc(-c2cccc(-c3nc4ccccc4[nH]3)c2)c1)c1ccncc1
active: growth inhibition [4] 99%
inactive: growth inhibition [1] 38% | inhibition [2] 27% | inhibition [3] -4% | outcome [5] | outcome [6] | outcome [7] | outcome [8]

CCn1c(SCC(=O)Nc2cc(C(F)(F)F)ccc2Cl)nc2ccccc2c1=O
active: growth inhibition [1] 95% | growth inhibition [4] 93%
inactive: inhibition [2] 8% | inhibition [3] 3% | outcome [5] | outcome [6] | outcome [7] | outcome [8]

CC(C)COc1ccc(Cl)cc1Cc1ccc(-c2nc3ccc(Br)cc3[nH]2)o1
inactive: inhibition [2] 19% | inhibition [3] -3% | outcome [5] | outcome [6] | outcome [7] | outcome [8]
active: growth inhibition [1] 75% | growth inhibition [4] 80%

Cc1cc(NC(=O)NCCN2CCC(NS(=O)(=O)c3ccccc3F)CC2)c2ccccc2n1
inactive: growth inhibition [1] 44% | inhibition [2] 0% | inhibition [3] -4% | outcome [5] | outcome [6] | outcome [7] | outcome [8]
active: growth inhibition [4] 81%

Cc1cc(N[C@@H](Cc2ccccc2)C(=O)NCCOc2ccccc2)nc(NCCc2ccccn2)n1
active: growth inhibition [4] 92%
inactive: growth inhibition [1] 42% | inhibition [2] 12% | inhibition [3] -2% | outcome [5] | outcome [6] | outcome [7] | outcome [8]

O=C(/C=C/c1ccc(Cl)c(Cl)c1)NCCCCCN1CCC(NC(=O)c2cc(Cl)ccc2F)CC1
inactive: growth inhibition [1] 32% | inhibition [2] 48% | inhibition [3] 4% | outcome [5] | outcome [6] | outcome [7] | outcome [8]
active: growth inhibition [4] 92%

CCn1nc(C(=O)NC2CCOc3ccccc32)c2ccccc2c1=O (configuration not stated)
active: growth inhibition [1] 59% | growth inhibition [4] 86%
inactive: inhibition [2] 13% | inhibition [3] 0% | outcome [5] | outcome [6] | outcome [7] | outcome [8]

C[C@H]1CN(Cc2cccc(-c3cc(CNC(=O)c4cccc(CN5CCN(CCOc6ccccc6)CC5)c4)ccc3F)c2)CCN1
active: growth inhibition [1] 88% | inhibition [2] 59% | growth inhibition [4] 91%
inactive: inhibition [3] 4% | outcome [5] | outcome [6] | outcome [7] | outcome [8]

CCc1cn2c3c(cc(C(=O)N[C@@H](Cc4cc(F)cc(F)c4)[C@H](O)CNC4CCCCC4)cc13)N(C)S(=O)(=O)CC2
active: growth inhibition [1] 99% | growth inhibition [4] 100%
inactive: inhibition [2] 9% | inhibition [3] -6% | outcome [5] | outcome [6] | outcome [7] | outcome [8]

CNC(=O)Cc1ccc(C(=O)Nc2cccc(-c3cccc(-c4nc5ccc(C(F)(F)F)cc5[nH]4)c3)c2)cc1
active: growth inhibition [4] 95%
inactive: growth inhibition [1] 37% | inhibition [2] 40% | inhibition [3] 5% | outcome [5] | outcome [6] | outcome [7] | outcome [8]

O=C(NC1CCCCN(Cc2ccccc2O)C1)c1ccc(-c2ccccc2)cc1 (configuration not stated)
active: growth inhibition [1] 61% | growth inhibition [4] 97%
inactive: inhibition [2] 21% | inhibition [3] -3% | outcome [5] | outcome [6] | outcome [7] | outcome [8]

CCOC(=O)CNC(=O)N(CCN(Cc1ccccc1)C(=O)NCC(=O)OCC)Cc1ccccc1
inactive: growth inhibition [1] -1% | inhibition [2] 9% | inhibition [3] 5% | outcome [5] | outcome [6] | outcome [7] | outcome [8]
active: growth inhibition [4] 98%

CCCOc1ccc(OCCCON2C(N)=NC(N)=NC2(C)C)cc1
active: growth inhibition [1] 94% | inhibition [2] 59% | growth inhibition [4] 96%
inactive: inhibition [3] 5% | outcome [5] | outcome [6] | outcome [7] | outcome [8]

Nc1c(Cl)cc(C(O)CNCCCCCCOCCc2ccc(CO)s2)cc1Cl (configuration not stated)
active: growth inhibition [1] 71% | growth inhibition [4] 86%
inactive: inhibition [2] 1% | inhibition [3] -2% | outcome [5] | outcome [6] | outcome [7] | outcome [8]

Cc1[nH]c(C)c(-c2ccc(/C=C/c3ccccn3)cc2)c(=O)c1Cl
active: growth inhibition [1] 96% | growth inhibition [4] 97%
inactive: inhibition [2] -9% | inhibition [3] -2% | outcome [5] | outcome [6] | outcome [7] | outcome [8]

CC(=O)Nc1cc(C(=O)Nc2ccc(C3=NCCN3)cc2)ccc1C(=O)Nc1ccc(C2=NCCN2)cc1
inactive: inhibition [2] 12% | inhibition [3] -3% | outcome [5] | outcome [6] | outcome [7] | outcome [8]
active: growth inhibition [1] 92% | growth inhibition [4] 96%

CC(C)(C)c1ccc(CNC(=O)c2cc(CNC3CCNC3)ccc2O)cc1 (configuration not stated)
active: growth inhibition [4] 94%
inactive: growth inhibition [1] 1% | inhibition [2] 0% | inhibition [3] -6% | outcome [5] | outcome [6] | outcome [7] | outcome [8]

CCCc1cc(OC)c(CC2c3cc(O)c(Cl)cc3CCN2C)cc1OC (configuration not stated)
inactive: inhibition [2] 19% | inhibition [3] -5% | outcome [5] | outcome [6] | outcome [7] | outcome [8]
active: growth inhibition [1] 99% | growth inhibition [4] 100%

— PubChem BioAssay
